Laboratory results taken from the supplement of paper PMC3334620.
Over roughly 33,000 sequences, “E-score (-0.5 to 0.5)” has its median near -0.0034; the highest 2% begin near 0.25. Many of the other results were omitted from the sample, so the highest values are more common in it than they were.

target: T1, Yap3 (UniProt P38749); assay: PBM E-score (8-mer binding enrichment) (E-score (-0.5 to 0.5)); higher = stronger / more preferred TF binding; settings: protein concentration: 100 nM; construct: GST-full length
T1 sequence: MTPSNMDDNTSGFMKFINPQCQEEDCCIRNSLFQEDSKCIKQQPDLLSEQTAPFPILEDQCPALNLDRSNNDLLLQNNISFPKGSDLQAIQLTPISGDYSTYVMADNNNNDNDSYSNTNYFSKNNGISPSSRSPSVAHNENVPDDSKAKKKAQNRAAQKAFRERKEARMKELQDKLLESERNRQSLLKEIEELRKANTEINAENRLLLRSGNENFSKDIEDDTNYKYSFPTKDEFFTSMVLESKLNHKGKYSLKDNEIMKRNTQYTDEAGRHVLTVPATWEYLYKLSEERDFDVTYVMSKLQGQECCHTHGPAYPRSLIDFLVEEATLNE
Outline: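 For each ungapped eight-base word taken together with its reverse complement, the Universal PBM Analysis Suite assigned an E-score. Binding data came from GST-tagged yeast transcription factors, applied at about 100-200 nM, on universal all-10-mer Agilent arrays made double-stranded by primer extension. Fluorescent anti-GST marked bound protein, and scans were normalised with masliner.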

| Sequence | PBM E-score |
| --- | --- |
| GGTCGCGA | 0.0906 |
| ACACGTAA | 0.217 |
| GTATAATA | 0.287 |
| AGAGCCAG | -0.175 |
| AGTAATGC | 0.13 |
| CATTGTTC | 0.125 |
| AGAACAAG | 0.205 |
| ACTATGTG | -0.0195 |
| GTATTAGA | 0.217 |
| GCACATAA | 0.131 |
| ACCAAAAC | 0.104 |
| TAATACTA | 0.367 |
| GATAGAAA | 0.187 |
| AGGGGCAA | 0.0575 |
| GGTTATTA | 0.158 |
| AGTAATGA | 0.208 |
| CCATATTA | 0.24 |
| CTAAATAC | 0.0333 |
| GTAATAGA | 0.223 |
| AAAAGTTA | 0.195 |
| GGACGTCA | -0.0403 |
| AGAGACGC | 0.0051 |
| AATGAGCA | -0.00708 |
| ACGATTAA | 0.0578 |
| CTCCGTGA | -0.0971 |

| Sequence | PBM E-score |
| --- | --- |
| GTCCTAAC | -0.0915 |
| AATGCGAC | 0.106 |
| CAATTTCC | 0.0859 |
| ATTATTGG | 0.0681 |
| AATATAAG | 0.353 |
| ATGGCACC | -0.14 |
| AGTTAGTA | 0.195 |
| ATAATTCC | 0.163 |
| ATTTCATC | 0.269 |
| AACTATAC | 0.0711 |
| ACATAACA | 0.285 |
| TCGCGCCA | -0.0451 |
| ACTGGTAA | 0.184 |
| ACTACTAT | 0.255 |
| TGTCGAAA | -0.0162 |
| ATTAACAA | 0.282 |
| GGTATTTA | 0.104 |
| GATTGCGA | 0.108 |
| CTTTAATC | 0.152 |
| AGCGATTA | 0.00413 |
| ATTTGTTC | 0.321 |
| CGGGGTAC | -0.251 |
| AATAATTC | 0.263 |
| CGAGTACG | -0.147 |
| ACATTAAA | 0.229 |

| Sequence | PBM E-score |
| --- | --- |
| AACAGTCG | -0.0471 |
| ATTGAAAG | 0.143 |
| AAGTCGAA | -0.0326 |
| ATCCATAA | 0.258 |
| CGTAATGA | 0.241 |
| TCTGGCCA | -0.0631 |
| AAGAATAT | 0.0717 |
| GTACAGGA | 0.0424 |
| CGACGTCA | 0.0828 |
| CGCGATTA | 0.27 |
| ATTTTCCC | 0.0787 |
| GTCTTGAA | 0.0256 |
| CATATATA | 0.227 |
| ATTATGTA | 0.267 |
| ATATAAAA | 0.249 |
| AAAATTTT | 0.246 |
| AATAAAAG | 0.0973 |
| CAAATTAC | 0.144 |
| CGAGGCGC | -0.0513 |
| ATTAGTGA | 0.179 |
| ATATTATG | 0.399 |
| AAGCTTTG | 0.0373 |
| ATATCATG | 0.101 |
| AACAAAAC | 0.239 |
| CTGCTGGA | -0.158 |

| Sequence | PBM E-score |
| --- | --- |
| TAGTAAGA | 0.227 |
| GAAAGATA | 0.217 |
| ATAATACG | 0.292 |
| AGTTTTCC | 0.0722 |
| ACATTAGT | 0.0888 |
| GACTTTGA | 0.00307 |
| GCAATTAA | 0.112 |
| CTAATATA | 0.235 |
| CATAATTA | 0.316 |
| TGCGACAA | -0.00108 |
| TGATATAA | 0.108 |
| AATTAGAA | 0.0871 |
| CATTCAAC | -0.065 |
| AATGGAAT | 0.275 |
| AATTAGTC | 0.303 |
| AATTATTG | 0.195 |
| AATCAACA | 0.304 |
| AATATCAT | 0.277 |
| GAGCCACA | -0.104 |
| GACATTCC | -0.186 |
| AGCAAAGA | 0.0203 |
| ATAGGTTA | 0.0929 |
| ACGCTGAA | -0.00885 |
| TAGGTAGA | 0.076 |
| GCTGCTCC | -0.307 |

| Sequence | PBM E-score |
| --- | --- |
| CTATGATC | -0.0167 |
| CACCCGAA | 0.0804 |
| AATGTAAT | 0.253 |
| CGAGCTGA | 0.081 |
| CTATATAA | 0.121 |
| AGACATAA | 0.136 |
| AGTATTTA | 0.16 |
| CTGCACTA | 0.262 |
| AAAAAACA | 0.315 |
| AAATTCGG | 0.153 |
| GCATAACA | 0.157 |
| AGGTTTGA | -0.014 |
| CATAATAC | 0.24 |
| CTTTGTAC | 0.0552 |
| CAAATAAG | -0.0581 |
| GACTCGTA | -0.126 |
| AGGTTCTG | -0.122 |
| GGGTAATA | 0.0455 |
| ATTAGTGC | 0.299 |
| CCCGCCCC | 0.022 |
| GCCTAACC | -0.151 |
| AAGAGAGG | -0.163 |
| CAAACGAA | 0.0114 |
| CTACGGAA | 0.068 |
| ATATTAAG | 0.0834 |

| Sequence | PBM E-score |
| --- | --- |
| CGCAGCGA | -0.0766 |
| ATGACGTG | 0.127 |
| CATCTACG | -0.0208 |
| ACCCTTCT | -0.142 |
| CGCACTTA | -0.0802 |
| AGTAACGA | -0.0656 |
| GCAAATAC | 0.0311 |
| GGCCTTAC | -0.144 |
| CCTGACAG | -0.0186 |
| AATTTATA | 0.294 |
| CTGTAAGC | -0.0121 |
| CGGCTCTA | -0.067 |
| ACAGATCC | 0.145 |
| AGAATACG | 0.0873 |
| AGTTAATC | 0.0976 |
| GACTAATA | 0.326 |
| ATATGGAC | 0.0106 |
| AGTCGACC | -0.0691 |
| ATTTTCCG | 0.325 |
| ACTAATAA | 0.303 |
| CCTGCATC | -0.0897 |
| ACTACGTC | -0.0702 |
| AATTCGCT | 0.289 |
| AGAACGAA | 0.233 |
| ACTATTAA | 0.123 |

| Sequence | PBM E-score |
| --- | --- |
| AACAATTA | 0.323 |
| GGATCCAC | -0.0381 |
| TGAGCTCA | 0.0969 |
| CTATTAAC | 0.188 |
| ACTATATA | 0.328 |
| CCACATAC | 0.249 |
| TACGAAAA | 0.144 |
| GATAATAC | 0.182 |
| ATTATCTC | 0.268 |
| AAAATTTA | 0.0414 |
| AATAAATT | 0.186 |
| CTTTAGTA | 0.0328 |
| AGACAATG | 0.0142 |
| GGAAATTA | 0.332 |
| TGATAACA | 0.258 |
| ACCTAGTA | -0.119 |
| AAGATAAG | 0.0204 |
| AGCTTTAA | 0.0942 |
| AATGTAAG | 0.307 |
| ATAGGGTG | -0.123 |
| GTATAGTA | 0.143 |
| GGAGCCTA | -0.0407 |
| CACGCTAA | 0.0663 |
